# Measurements: ChEMBL document CHEMBL3988442, “University of Dundee, Small-Polar-MMV Screening Library” (2021)
# The whole screen tested about 48,000 compounds, of which about 13,000 (27%) showed an effect of 50% or more. The list shows a part of the results.
# System: Wolbachia pipientis
# Assay: Anti-Wolbachia Cell-Based Screen
# Format: functional
# Set-up: scale not given: in the data most compounds retested in dose-response had high values
# Conditions: 5 µM
row,Structure (SMILES),Percent Effect
1,COC1CCN(S(=O)(=O)N2CCCC(c3cccc(C(=O)O)c3)C2)CC1 (centres undefined),12.84%
2,CCN(CC)Cc1cc(C(=O)N2CCC3(CC2)NCCNC3=O)c(C)o1,-9.012%
3,O=C(c1ccncc1)N1CCc2[nH]nc(Nc3ccccc3)c2C1,110.2%
4,CC(C)CN1Cc2c(C(=O)NC3CC3)ncn2-c2ccccc2S1(=O)=O,24.74%
5,FC1(F)CCN(Cc2ccccn2)CC12CCN(c1ncccn1)C2.O=C(O)C(F)(F)F (centres undefined),99.55%
6,Cc1nn(C)cc1-c1nn2c(C(F)(F)F)nnc2s1,115.5%
7,CC(Cc1cn(CCc2nc(N)cc(O)n2)nn1)c1ccccc1 (centres undefined),116.8%
8,CN(Cc1cc(C2CC2)[nH]n1)Cc1cc2ccc(F)cc2[nH]c1=O,-8.263%
9,CCc1ccc(C(=O)N2CCC3(CCC(=O)N(CCN(C)C)C3)CC2)[nH]1,-7.538%
10,Cc1nn(C)c(N(C)C)c1CNCC(O)c1ccccc1 (centres undefined),-19.87%
11,CN(C)Cc1nn(C)c2c1CCN(S(=O)(=O)c1cccs1)C2,12.48%
12,CCOc1cc(CNC(=O)C(C#N)c2nc(C)cs2)ccc1OC(F)F (centres undefined),-3.55%
13,Cc1ccccc1CS(=O)(=O)CC(=O)N(C)Cc1cccc(F)c1,-33.07%
14,CCN(Cc1ccc2c(c1)OCO2)C(=O)NCc1nc(C)cs1,-7.212%
15,CCc1nc(CN(C)C(=O)c2cc(CN(CC)CC)c(CC)o2)no1,113.6%
16,Cn1cccc1C(=O)N1CCO[C@@H]2CN(Cc3nccs3)C[C@@H]2C1.O=C(O)C(F)(F)F,127.2%
17,Cc1cnc(N2CCc3c(CN(C)Cc4ccco4)cncc3C2)nc1,78.05%
18,CC(SCC(=O)NC(N)=O)c1ccccc1F (centres undefined),-3.716%
19,CC(NC(=O)CCC1CCCCC1)c1nnc2n1CCC2 (centres undefined),97.89%
20,Cc1nc(COC[C@H]2CC[C@H]3[C@H](CCN3c3ncccn3)O2)cs1.O=C(O)C(F)(F)F,-1.05%
21,CC(=O)N1CCC(c2nc3ccc(-c4ccnn4C)cn3n2)CC1.O=C(O)C(F)(F)F,79.91%
22,COC(=O)c1ccc(NC(C)c2ccc3c(c2)CCC(=O)N3)nn1 (centres undefined),54.02%

row,Structure (SMILES),Percent Effect
1,Cn1nnc2c1CCN(Cc1ccccn1)C2COCc1ccccc1.O=C(O)C(F)(F)F.O=C(O)C(F)(F)F (centres undefined),-46.38%
2,COCC(=O)N[C@H](C)c1c(-c2ccc(OC)cc2)noc1C(=O)O,-10.1%
3,COc1cccn(CC(=O)N(C)CCC2CCOCC2)c1=O,-97.94%
4,Cc1ccc(N2CC3(COCCN(Cc4ccccn4)C3)OCC2=O)s1.O=C(O)C(F)(F)F.O=C(O)C(F)(F)F (centres undefined),-3.574%
5,Cc1ncc(Cl)c(C(=O)N2CC(=O)N(C)c3ccccc32)n1,-4.054%
6,CN(C)S(=O)(=O)N1CCCC(c2cccc(Cc3ccc(Cl)cc3)n2)C1 (centres undefined),74.08%
7,Cc1noc(COCC(=O)Nc2ccc(Br)c(C)n2)n1,11.2%
8,Cc1noc(CN2Cc3ccccc3CC2c2nnc(C)o2)n1 (centres undefined),1.632%
9,NC(=O)C1CCCN1Cc1ccccc1NC(=O)Cc1cccs1 (centres undefined),-13.98%
10,O=c1[nH]nc(CCCN2CCOCC2)n1-c1ccc(F)cc1F,93.86%
11,Cc1ccc(C(=O)N(Cc2cccnc2)C[C@@H]2CCC(=O)N2)s1,6.518%
12,COCC(=O)N(C)Cc1ccc(F)c(F)c1,111.3%
13,CCN1CCN(S(=O)(=O)c2cn(C(C)C)cn2)c2ccccc21,-8.79%
14,CCNC(=O)CN(CC)C(=O)c1csc(Cc2ccccc2F)n1,97.94%
15,O=C(c1ccn(-c2ccc(F)cc2)n1)N(CCO)Cc1cccnc1,6.446%
16,O=C(CCNC(=O)NC1CC1)NCc1ccccc1,4.625%
17,CCn1nc(CC(C)C)cc1C(=O)N1CCC2(CC1)[C@H](O)C[C@@H]2O,-14.19%
18,C=C(C)COc1cccc(C(=O)N(CC)Cc2noc(C)n2)c1,-33.22%
19,CN(C)Cc1ccnc(C2CCCN2Cc2cccc(F)c2F)n1 (centres undefined),111%
20,O=C(NCc1ccccn1)[C@H]1COC[C@H]2CN(c3ncccn3)C[C@H]21.O=C(O)C(F)(F)F.O=C(O)C(F)(F)F,6.701%
21,Cn1cc(C(=O)NCC2CCN(C(=O)NCC(F)(F)F)CC2)cn1,-3.622%
22,COc1ccccc1OCCNC(=O)NCC(C)C,-1.191%

row,Structure (SMILES),Percent Effect
1,O=C(O)C1CN(Cc2cnc(C3CCCCC3)nc2)CCO1 (centres undefined),-13.64%
2,O=C(NCc1ccco1)[C@@H]1CC[C@@H]2[C@@H](CCN2CC2CC2)O1.O=C(O)C(F)(F)F,-3.769%
3,COc1ccc(C(C)N(C)Cc2c(C(C)C)[nH]c3ncccc23)cc1 (centres undefined),47.71%
4,CCOc1ccnc(N2CCN(C(=O)CCc3ccncc3)CC2)n1,-7.253%
5,O=C(O)C(F)(F)F.O=C(O)C(F)(F)F.c1csc(CN2CCO[C@@H]3CN(C4CCOCC4)C[C@@H]3C2)c1,-1.995%
6,COc1cc(C)cc(C(C(=O)O)N2CCN(C3CCCC3)CC2)c1OC (centres undefined),-14.27%
7,CCN(C(=O)c1ccc2nnc(C3CCN(C(C)=O)C3)n2c1)C(C)C (centres undefined),-2.519%
8,Cn1cc(C(=O)N[C@H]2CN(S(C)(=O)=O)[C@@H]3CCCO[C@H]23)cn1,0.3212%
9,COc1ncccc1NC(=O)NCC1CCS(=O)(=O)C1 (centres undefined),-8.215%
10,CCOCCN1CCN(Cc2nnc(-c3ccco3)o2)CC1,1.125%
11,COc1cccc2c1OCC(NC(=O)NCCc1ccccn1)C2 (centres undefined),120.5%
12,CCn1cc(CN2CCC(CNC(C)=O)CC2)cc1C#N,3.567%
13,CN1CCC(n2nc(Cc3cccs3)nc2-c2ccncc2)CC1,-23.96%
14,O=S(=O)(C1CC1)N1CCn2c(Cn3cncn3)cnc2C1,13.19%
15,COCCCn1c(CN2CCCC(O)C2)cnc1S(=O)(=O)C1CCCC1 (centres undefined),-2.252%
16,Cc1n[nH]c(C2CN(C(=O)c3ccnc(C4CC4)n3)CCO2)n1 (centres undefined),-13.72%
17,CC(CNC(=O)c1ccon1)Oc1cccc(Br)c1 (centres undefined),-16.92%
18,CCS(=O)(=O)Nc1ccc2c(c1)C1(CCOCC1)CN2C.O=C(O)C(F)(F)F,89.45%
19,Cc1ccc(CN2CCOC3(CCCN(c4cccc(F)c4)C3)C2)o1.O=C(O)C(F)(F)F.O=C(O)C(F)(F)F (centres undefined),-11.31%
20,Cc1ccsc1-c1nnc(C2CCN(Cc3ccc(F)cc3)CC2)o1,-8.577%
